A short description of assay [1]: qHTS assay for small molecule agonists of the p53 signaling pathway (AID 651631; calls by dose curve; further: nearly all actives have a fitted effect of over 15% in size). In short, it runs like this: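 HCT-116 cells carrying a beta-lactamase reporter under p53 response elements were dosed with compound for 16 h at 37 °C. LiveBLAzer B/G FRET substrate was then added for 2 h at room temperature, and fluorescence intensity was read to detect pathway agonism.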

Assay [2] is described as follows: qHTS assay for small molecules that induce genotoxicity in human embryonic kidney cells expressing luciferase-tagged ATAD5 (AID 651632). Further: nearly all actives have a fitted effect of over 15% in size. The essentials:
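A rise in luciferase signal from ATAD5-tagged HEK293T cells marks genetic stress. Cells were exposed to compounds for 16 hr at 37C, 5% CO2, then luciferase was quantified after a 30 min room-temperature incubation with Amplite.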

Assay [3] in a line: qHTS assay for small molecule agonists of the p53 signaling pathway - cell viability (AID 651633; calls by dose curve;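 further: p53RE-bla HCT reporter cells with a stable beta-lactamase p53 reporter; nearly all actives have a fitted effect of over 30% in size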). In short, it runs like this: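 p53RE-bla cells, seeded at 4,000 per well and rested 5 h at 37 C/5% CO2, received compounds in DMSO for 16 h at 37 C. CellTiter-Glo was then added, and luminescence was read after 30 min at room temperature to gauge cytotoxicity.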
Assay [4] in a line: qHTS assay for small molecules that induce genotoxicity in human embryonic kidney cells expressing luciferase-tagged ATAD5 - cell viability (AID 651634; calls by dose curve; further: nearly all actives have a fitted effect of over 25% in size; further: potency means the concentration at half of the fitted maximal effect). In short, it runs like this: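 Cytotoxicity counter-readout: after 15.5 hr compound treatment at 37C, live-cell protease activity in ATAD5-luciferase HEK293T cells measured by CellTiter-Fluor fluorescence, 30 min development at 37C.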

A short description of assay [5]: qHTS assay for small molecule disruptors of the mitochondrial membrane potential - cell viability (AID 720634; calls by dose curve;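 further: human HepG2 liver cancer cells; nearly all actives have a fitted effect of over 20% in size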). The essentials: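 Cytotoxicity was quantified from ATP content by CellTiter-Glo luminescence in the same wells as the MMP dye read-out. HepG2 (2,000 cells/well) were plated overnight and exposed to compounds for 1 hr at 37 C.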
The nature of assay [6]: qHTS assay for small molecule disruptors of the mitochondrial membrane potential (AID 720635). Further: potency means the concentration at half of the fitted maximal effect. In short, it runs like this: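 HepG2 cells (2,000/well) attached overnight at 37C, then took compound for 1 hr at 37C, 5% CO2. Mito-MPS dye was added for 30 min; fluorescence was read at 490/535 nm (monomers) and 540/590 nm (aggregates).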
Assay [7] is described as follows: qHTS assay to test for compound auto fluorescence at 590 nm (red) in HepG2 cells (AID 720674). In short, it runs like this: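 Intrinsic compound fluorescence in the red window (Ex/Em 540/590 nm) is measured in attached HepG2 cells exposed for 1 hr, DMSO vehicle as baseline, benchmarked to Rose Bengal sodium.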
Assay [8] in a line: qHTS assay to test for compound auto fluorescence at 535 nm (green) in HepG2 cells (AID 720675).
Assay [9] can be described thus: qHTS assay to test for compound auto fluorescence at 460 nm (blue) in HEK293 cells (AID 720678). In short, it runs like this:
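Cells were seeded and left to adhere for 4-5 hr at 37C. Compounds were then pin-transferred. After an overnight incubation at 37C under 5% CO2, intrinsic fluorescence at 405/460 nm was measured and referenced to triamterene.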

Assay [10] is described as follows: qHTS assay to test for compound auto fluorescence at 590 nm (red) in HEK293 cells (AID 720679). The essentials:
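Each well held 2,000 HEK293 cells in medium containing 10% dialyzed FBS. Following 4-5 hr attachment at 37C, 23 nL test compound or DMSO was added; plates sat overnight, and red fluorescence (540/590nm) was recorded.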

A short description of assay [11]: qHTS assay to test for compound auto fluorescence at 535 nm (green) in HEK293 cells (AID 720680).
The nature of assay [12]: qHTS assay to test for compound auto fluorescence at 460 nm (blue) in HEK293 cell free culture (AID 720681). In short, it runs like this: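 Test compounds were pinned into cell-free culture medium (DMEM with 10% FBS) and fluorescence was read directly at Ex/Em 405/460 nm. Signals were expressed as fluorescence equivalents of triamterene, with DMSO vehicle as control.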
Assay [13] in a line: qHTS assay to test for compound auto fluorescence at 535 nm (green) in HEK293 cell free culture (AID 720682). The essentials:
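Green-label autofluorescence (485 nm excitation, 535 nm emission) measured on compound added to cell-free culture medium (DMEM, 10% FBS). Output is expressed relative to fluorescein.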

Assay [14] in a line: qHTS assay to test for compound auto fluorescence at 590 nm (red) in HEK293 cell free culture (AID 720683). The essentials: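 Tox21 10K library compounds were pinned into cell-free DMEM with 10% FBS and fluorescence was read at excitation 540 nm. Activity is expressed as Rose Bengal sodium equivalency.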
Assay [15] is described as follows: qHTS assay to test for compound auto fluorescence at 590 nm (red) in HepG2 cell free culture (AID 720684). The essentials:
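Readout: intrinsic compound fluorescence at 590 nm emission after 540 nm excitation, scaled to Rose Bengal sodium. Matrix was cell-free MEM with 10% FBS; DMSO vehicle wells served as control.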

The nature of assay [16]: qHTS assay to test for compound auto fluorescence at 460 nm (blue) in HepG2 cell free culture (AID 720685). In short, it runs like this: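 Cell-free plates of MEM plus 10% FBS received 23 nL compound or DMSO vehicle; blue-channel (405/460 nm) intensity scored against triamterene as reference fluorophore.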
Assay [17] in a line: qHTS assay to test for compound auto fluorescence at 535 nm (green) in HepG2 cell free culture (AID 720686).
Assay [18] can be described thus: qHTS assay to test for compound auto fluorescence at 460 nm (blue) in HepG2 cells (AID 720687). In short, it runs like this: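 Cells (2,000/well in MEM with 10% FBS) attached overnight at 37 C, then were exposed to compound or DMSO for 1 hr at 37 C, 5% CO2. Fluorescence read at Ex/Em 405/460 nm, expressed as triamterene-equivalent signal.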
The target in assay [19] is Glucocorticoid receptor (Homo sapiens) (UniProt P04150). Put plainly: qHTS assay to identify small molecule agonists of the glucocorticoid receptor (GR) signaling pathway (AID 720691; active means well fitted activation curve with a large enough effect in the signal ratio in the repeat runs, not every such curve was filed as active; the % refers to the signal ratio). To be noted: GR-bla HeLa, beta-lactamase reporter ratio, 18 h; activation: at 62.4 µM (top of the series). The essentials: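 Agonist-mode qHTS in HeLa cells stably expressing a glucocorticoid-response-element beta-lactamase reporter. Fluorescence intensity read with FRET substrate (2 h, room temperature) after 18 h compound treatment at 37 C.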

Assay [20] shares this target. Nature of the assay: qHTS assay to identify small molecule antagonists of the glucocorticoid receptor (GR) signaling pathway (AID 720692; active means well fitted inhibition curve with a large enough effect in the signal ratio in the repeat runs, not every such curve was filed as active; the % refers to the signal ratio). In short, it runs like this: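 Inhibition of dexamethasone-driven (5 nM final) beta-lactamase expression was measured in GRE-reporter HeLa cells over 18 h at 37C. Fluorescence was read after 2 h with the B/G FRET substrate at room temperature.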

Results filed as inconclusive are left out. Calls of active or inactive are those of the source. Unless noted, the call rests on the fitted dose curve; in most records, active means well fitted curve in the direction sought with a large enough effect in the repeat runs; inconclusive means weak or mixed curves; inactive means no such curve, though single readings can be large; an effect the other way counts as inactive or inconclusive.

Sequence of Glucocorticoid receptor (Homo sapiens) (P04150 whole entry, looked up): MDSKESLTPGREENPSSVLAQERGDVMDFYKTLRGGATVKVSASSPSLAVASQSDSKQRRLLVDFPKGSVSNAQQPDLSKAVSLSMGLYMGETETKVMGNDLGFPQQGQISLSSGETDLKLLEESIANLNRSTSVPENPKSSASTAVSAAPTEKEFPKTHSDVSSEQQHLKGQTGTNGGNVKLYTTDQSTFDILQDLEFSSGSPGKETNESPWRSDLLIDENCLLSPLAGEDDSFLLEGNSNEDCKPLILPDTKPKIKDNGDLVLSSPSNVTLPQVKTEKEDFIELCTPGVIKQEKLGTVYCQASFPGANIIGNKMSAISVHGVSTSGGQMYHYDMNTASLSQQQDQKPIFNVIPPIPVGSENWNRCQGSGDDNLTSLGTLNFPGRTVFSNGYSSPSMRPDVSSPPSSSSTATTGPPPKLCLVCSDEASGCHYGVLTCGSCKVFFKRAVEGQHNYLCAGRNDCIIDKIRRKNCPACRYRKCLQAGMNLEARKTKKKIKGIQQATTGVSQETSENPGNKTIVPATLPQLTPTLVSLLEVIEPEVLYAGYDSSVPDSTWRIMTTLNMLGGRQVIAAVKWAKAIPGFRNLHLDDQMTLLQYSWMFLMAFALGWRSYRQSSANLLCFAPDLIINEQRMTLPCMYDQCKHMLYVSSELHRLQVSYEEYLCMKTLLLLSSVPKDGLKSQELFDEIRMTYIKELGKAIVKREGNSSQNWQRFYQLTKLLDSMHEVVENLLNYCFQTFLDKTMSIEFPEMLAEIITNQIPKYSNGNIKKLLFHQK

Regarding `O=S(=O)(O)c1ccc2ccccc2c1`, the Potency result in assay [1], in assay [3], in [4], in [5] and in [6] was “inactive” throughout. Moreover, the outcome in [2], in assay [7], in assay [8], in [9], in assay [10] and in assay [11] was inactive. Further, the result in assay [12], in [13], in assay [14], in assay [15], in [16] and in assay [17] was inactive. The outcome in [18] was inactive.
Regarding `CCC(O)OCCCOC` (stereo not given), the Potency result in [1], in [3], in assay [4], in assay [5], in assay [6] and in [19] was “inactive” each time. Also, the Potency result in assay [20] is “inactive”. Also, the compound was called inactive in assay [2], in assay [7], in assay [8], in assay [9], in [10] and in [11]. The compound was called inactive in assay [13], in [15], in [17] and in assay [18].
As for `Nc1cc([N+](=O)[O-])ccc1O`, the Potency entry in assay [1], in [3], in assay [5], in assay [19] and in assay [20] was “inactive” throughout. In addition, the compound was called inactive in assay [2], in assay [7], in assay [8], in [9], in assay [10] and in [11]. In addition, the compound was classed as inactive in assay [12], in assay [13], in assay [15], in [17] and in assay [18]. Also, the Potency in assay [4] was 24.3 µM (active); in assay [6] it was 27.3 µM (active).
Consider `C=C(C)C(=O)OCCOCCOCCOC(=O)C(=C)C`, for which the Potency result in assay [1], in [3], in assay [4], in assay [5], in assay [6] and in assay [19] was “inactive” each time. The Potency result in assay [20] is “inactive”. Also, the outcome in [2], in [8], in assay [9], in assay [10], in assay [12] and in assay [13] was inactive. Also, the call in assay [14], in assay [15], in assay [16], in assay [17] and in assay [18] was inactive.
Regarding `CCCCCCCC(=O)OC`, the Potency result in [1], in assay [3], in assay [5] and in assay [6] was “inactive” in each case. The compound was classed as inactive in assay [2], in assay [7], in assay [8], in assay [9], in [10] and in assay [11]. Moreover, the outcome in assay [13], in assay [15], in assay [17] and in assay [18] was inactive.
On to `CC(C)(N)CO`, for which the Potency result in assay [1], in assay [3], in assay [5], in [6], in assay [19] and in [20] was “inactive” in each case. The result in assay [2], in assay [7], in assay [8], in assay [9], in assay [10] and in assay [11] was inactive. The compound was called inactive in assay [13], in assay [14], in assay [15], in [17] and in [18].
Consider `CC1CCC2CC1C2(C)C` (stereo not given), for which the Potency entry in assay [1], in assay [3], in [5], in assay [6], in assay [19] and in assay [20] was “inactive” throughout. In addition, the compound was classed as inactive in assay [2], in assay [7], in [8], in assay [9], in assay [10] and in assay [11]. Besides, the compound was called inactive in [12], in assay [13], in assay [14], in assay [15], in assay [16] and in assay [17]. The compound was called inactive in assay [18].
`CSCCC=O`: the Potency entry in assay [1], in assay [3], in [4], in [5], in assay [6] and in assay [19] was “inactive” in each case. Besides, the Potency result in [20] was “inactive”. For the same compound, the compound was classed as inactive in assay [2], in [7], in assay [8], in assay [9], in assay [10] and in [12]. In addition, the compound was called inactive in assay [13], in [14], in [15], in assay [16], in assay [17] and in [18].

For the origin of these results see PubChem BioAssay (Tox21).
